Hits are enriched below; roughly 3.8% of the tested compounds scored in any of these assays.
ATXN2 expr inh: reduces ATXN2 reporter expression in HEK-293 cells; 360,000 compounds, 0.72% hits; HEK-293 ATXN2-luciferase reporter, luminescence, 24 h; Potency, µM (doses to about 57 µM), without a hit: at the top dose activity change, negative = inhibition, usual class: inhibitors; AID 1745845; note: % is set by controls: 0 for no effect and ±100 for the full control effect; nearly all actives have a fitted effect of over 55% in size
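qHTS (up to 57 uM final) was run with 24 h compound exposure of reporter cells at 37 °C. Each well was multiplexed: SteadyGlo luminescence measured ATXN2-luciferase expression after a fluorogenic Gly-Phe-AFC viability readout (25 uM final).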
TGFb SMAD3 inh: TGF-b pathway inhibition; 410,000 compounds, 1.2% hits; AID 588855; Potency, µM (titrated, usually from 46.1 µM), without a hit: at the highest dose activity, negative = inhibition, hits mostly inhibitors; HepG2 CAGA-GFP TGF-b/SMAD3 reporter, GFP fluorescence, 18 h; TGF-beta stimulated, 500 pg/mL final; note: % is set by controls: 0 for no effect and ±100 for the full control effect; nearly all actives have a fitted effect of over 65% in size
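Using HEPG2 CAGA-GFP reporter cells at 1000 cells/well, we pinned test compounds, stimulated with recombinant TGF-beta (500 pg/mL final) and measured total well GFP after 18 h.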
HepG2 viability: counter-screen for TGF-b inhibitors: cytotoxicity in HepG2 cells. HepG2 CAGA-GFP viability, ATP luminescence, 18 h. Potency, µM (series often up to 46.1 µM), for the others: at the highest dose activity change, negative = cytotoxicity, usual class: cytotoxic. 410,000 compounds, 0.76% hits
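CellTiter-Glo luminescence gave cytotoxicity after 18 hours at 37 degrees C. The cells were HepG2 CAGA-GFP in 1% FBS DMEM, stimulated with 500 pg/mL TGF-beta after compound addition. %Activity was normalised to no-cell wells (complete cell-killing) and DMSO (no toxicity), and curves were fitted and classified.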
S2 tox: reduces viability in counter-screen for ATXN expression inhibitors; S2 cells (HEK-293 line with an ATXN2-luciferase reporter) viability, CellTiter-Fluor protease fluorescence, 24 h; Potency, µM (titrated, usually from 56.7 µM), actives largely listed as cytotoxic; 400,000 compounds, 0.49% hits; AID 651635; note: nearly all actives have a fitted effect of over 40% in size
HT1080NT lethal: kills 2HG-producing HT-1080-NT fibrosarcoma cells; HT-1080-NT fibrosarcoma viability, CellTiter-Glo ATP luminescence, 48 h; Potency, µM (series often up to 46.1 µM), inactives show at the highest dose activity, negative = less viability, actives largely listed as cytotoxic; 360,000 compounds, 1.6% hits; AID 686970;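 note: NT is the 2HG producing partner of a matched IDH1 knockdown line; 0% = DMSO-treated cells and -100% = media-only wells without cells; nearly all actives have a fitted effect of over 55% in size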
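HT-1080-NT fibrosarcoma cells (2HG-overproducing), 750 cells/well in RPMI with 5% FBS, dosed after 2 h and incubated 48 h at 37C. CellTiter-Glo luminescence normalized to DMSO and no-cell wells; concentration-response curves fitted and classed.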
HT1080 IDH1KD tx: toxicity to HT-1080 IDH1 knockdown cells (counter line) | HT-1080 IDH1 knockdown viability, ATP luminescence, 48 h | Potency, µM (titrated, usually from 46.1 µM), without a hit: at the highest dose activity, negative = toxicity, hits mostly cytotoxic | 360,000 compounds, 2% hits;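 note: 0% = DMSO wells and -100% = cell-free medium wells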
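In this qHTS, HT-1080 cells depleted of IDH1 are exposed for 48 h at 37 °C to compound titrations. Toxicity is scored from CellTiter-Glo luminescence, with DMSO as full viability and medium alone as none.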
Starred values were filed as active, the others as inactive; i = inactive; ? = inconclusive; nt = not tested or not shown; ! = not active in a repeat. Calls come from the whole dose curve; as a rule, active = well fitted curve in the direction sought with a large enough effect; inconclusive = small, poorly fitted or top-dose-only effect, or another doubt; inactive = no such curve, though single readings can be large; an effect the other way counts as inactive or inconclusive. Potency is the fitted concentration of half-maximal effect.

SMILES	ATXN2 expr inh	TGFb SMAD3 inh	HepG2 viability	S2 tox	HT1080NT lethal	HT1080 IDH1KD tx
N[C@@H](CC(=O)N1CCn2c(nnc2C(F)(F)F)C1)Cc1cc(F)c(F)cc1F	-10.8%	nt	nt	nt	nt	nt
CCCc1cc(NCCCn2ccnc2)n2nc(C)c(-c3ccccc3)c2n1	2.0%	-12.2%	-20.2%	i	?	13µM*
COc1ccc(C(=O)N2N=C(c3cccs3)CC2c2ccccc2O)cc1 (stereo not drawn)	0.4%	?	11.2µM*	?	?	?
Cc1nc2c(C(=O)NCCc3ccccc3)c[nH]n2c(=O)c1Cc1ccc(F)cc1Cl	-12.0%	?	-49.1%	i	nt	nt
COc1cc(NC(=O)N2CCC(CN3CCCCCC3)CC2)cc(OC)c1OC	nt	0.4%	-0.9%	nt	nt	nt
CC(=O)c1cccc(CN2CCC(C(=O)Nc3ccc(-c4cccc(C)c4)cc3)CC2)c1	?	?	-107.5%	?	?	20.6µM*
O=C(COC(=O)CNC(=O)C1CCCCC1)NC1CCCC1	nt	9.8%	4.0%	nt	nt	nt
Cc1cccc(NC(=O)CSc2nc3n[nH]c(C)c3c(=N)n2-c2cccc(Cl)c2)c1	nt	?	-32.9%	nt	nt	nt
COc1ccc(C(=O)/C(=C\c2ccco2)N2C=CC=CC2=C(C#N)C#N)cc1	14.1µM*	3.55µM*	-50.0%	nt	?	2.91µM*
COC(=O)C1=C(C)N(c2ccc(Cl)c(Cl)c2)C(=O)C1	?	?	-11.3%	i	14.6µM*	?
CCn1c(SCc2nc3scc(-c4ccccc4)c3c(=O)[nH]2)nnc1-c1cccs1	-32.6%	?	-1.5%	i	?	?
O=S(=O)(NCC(c1cccs1)S(=O)(=O)c1ccccc1)c1ccccc1 (stereo not drawn)	nt	7.08µM*	10µM*	nt	nt	nt
COc1cccc(Cl)c1NC(=O)N1CCc2c([nH]c3ccccc23)C1C(F)(F)F (stereo not drawn)	?	?	-38.5%	?	20.6µM*	?
CCOc1ccc(Cn2c(CNS(=O)(=O)c3ccc(C(C)(C)C)cc3)nc3cccnc32)cc1	nt	?	-28.9%	nt	nt	nt
O=C1C=C(Nc2cccnc2)c2ccccc2C1=O	?	3.55µM*	4.47µM*	nt	23.1µM*	23.1µM*
Cc1cc(Br)cn2c(Cc3ccsc3)c(-c3ccccc3)nc12	-7.8%	?	-38.9%	?	-16.4%	-14.6%
N#CC(C#N)=C1C=CC=CN1/C(=C\c1ccco1)C(=O)c1ccc(Br)cc1	17.8µM*	3.16µM*	12.6µM*	?	-4.1%	-12.0%
Oc1ccc(NCc2ccccc2OCc2ccccc2)cc1	?	8.91µM*	11.2µM*!	nt	-21.4%	?
Cc1ccc(C)c(N2CCN(C(=O)c3cccn4c(=O)c5sccc5nc34)CC2)c1	18.2%	-20.4%	-23.5%	i	13µM*	16.4µM*
COc1ccc2[nH]c3c(c2c1)CCNC3=O	30.9%	-7.3%	-17.1%	i	nt	nt
CC1C(=O)N2CCCc3cc(NC(=O)C(=O)NCCc4ccc(F)cc4)cc1c32 (stereo not drawn)	0.8%	11.7%	-2.7%	i	18.4µM*	20.6µM*
COC(=O)c1ccc(NC(=O)CSc2cn(CC(=O)N3CCCCC3)c3ccccc23)cc1	nt	5.62µM*	-17.6%	nt	nt	nt
CN1CCC2(CC1)N=C(c1ccc(F)cc1)C(=S)N2C(=O)c1ccc(C(C)(C)C)cc1	31.6µM*	?	-55.3%	?	?	?
CCCC(=O)OCc1cnc(C)c2oc(=O)c(C(=O)Nc3ccccc3)cc12	6.0%	2.4%	-5.7%	i	nt	nt
O=C(N/N=C\C=C\c1ccc([N+](=O)[O-])o1)c1cccs1	-19.6%	?	-135.3%	i	?	13µM*
COCCNC(=S)N=Nc1c(O)[nH]c2ccc([N+](=O)[O-])cc12	0.7%	7.5%	16.5%	?	2.6%	25.9µM*

Screens: PubChem, National Center for Advancing Translational Sciences (NCATS)
